Experimental data from PMC7819943, “Rice protein-binding microarrays: a tool to detect cis-acting elements near promoter regions in rice”.
The full ranking holds about 68,000 sequences; the median of “fluorescence intensity (a.u.)” is about 9,100, and the highest 2% start at about 16,000. This is one part of a sample in which the highest values are shown more often than they occur.

Biological target: OsWRKY34 (Oryza sativa, UniProt Q0JBA9 1-250)
Assay: protein-binding microarray (RPBM); PBS, 2% BSA, 51.3 ng/ul salmon testes DNA, 50 uM zinc acetate, 200 nM TF, 25 C, 1 h; high values mean tight binding
Conditions: protein: recombinant; tags: N-terminal polyhistidine and DsRed monomer fusion (pET32a); label: CyDye5-dUTP incorporated in the synthesized complementary strand; 3' TTTTT single-stranded linker to array surface; dsDNA, one strand shown
How it was run: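 In PBS with 2% BSA, salmon testes DNA and 50 µM zinc acetate, 200 nM protein was incubated on a custom Agilent array at 25 °C for 1 h and then washed off. The array had been made double-stranded by primer extension with Cy5-dUTP and blocked with 2% BSA. The proteins were transcription factors fused N-terminally to polyhistidine and DsRed, expressed in E. coli BL21-CodonPlus and purified on Ni–NTA. The binding signal is per-feature fluorescence intensity (arbitrary units) from an Axon 4000B scanner.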

OsWRKY34, sequence (Q0JBA9 entry or part of it): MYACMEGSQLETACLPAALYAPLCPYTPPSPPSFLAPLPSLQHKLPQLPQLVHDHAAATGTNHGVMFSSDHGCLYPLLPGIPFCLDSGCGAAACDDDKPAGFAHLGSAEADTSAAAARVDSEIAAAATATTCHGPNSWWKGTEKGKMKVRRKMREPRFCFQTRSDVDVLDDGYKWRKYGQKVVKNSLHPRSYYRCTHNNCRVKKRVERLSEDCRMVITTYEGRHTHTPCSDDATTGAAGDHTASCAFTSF

Sequence | binding signal
GCTACTATCAAGTCATAAGCTTACTACCAAGTTATAGCACCGGAGTCACCTAGTGCAG | 8320 fluorescence intensity (a.u.)
TTTGACGCCGTTGACTTTTTTAAACATGCTTGATCATTCACGGAGTCACCTAGTGCAG | 13700 fluorescence intensity (a.u.)
TCACGGCTCATTTTTGAAATAAGTTTTTAGCACAGTTTATCGGAGTCACCTAGTGCAG | 8740 fluorescence intensity (a.u.)
GTGGGTGGAGGAAGCGGATAGGGAGAGGGGTGTGGGGCGGCGGAGTCACCTAGTGCAG | 16000 fluorescence intensity (a.u.)
GCAAGGTGTACCCGCAGTTCTCACGGTTACCACCATTTTCCGGAGTCACCTAGTGCAG | 8430 fluorescence intensity (a.u.)
CCTTGGCAGTGGGGCGGAGGGGCGGTGTCGGTGCTGGCGGCGGAGTCACCTAGTGCAG | 13800 fluorescence intensity (a.u.)
GTGGTTATTCAATTTGTTGCTTGTTTTTGTTTCAAGTTGGCGGAGTCACCTAGTGCAG | 10700 fluorescence intensity (a.u.)
AACCATCATGACCGGCTACCACTAAGCTGCGCCTGTCTACCGGAGTCACCTAGTGCAG | 8700 fluorescence intensity (a.u.)
GCTTGGGGTGGAATCGCGTGGACAGCGTGGGCCTCAGTCACGGAGTCACCTAGTGCAG | 12000 fluorescence intensity (a.u.)
GATTTAGAGTTGGAGTCAGTCGGTTTGACCAGCCACATGCCGGAGTCACCTAGTGCAG | 8690 fluorescence intensity (a.u.)
CCGTTTTTTAATAGATAACGCTGTTGACTTTTTCTTATATCGGAGTCACCTAGTGCAG | 11200 fluorescence intensity (a.u.)
GCTTGCTTGGTTGGTTGGTGGAGCTTGGGAGTTGAGGTCACGGAGTCACCTAGTGCAG | 11500 fluorescence intensity (a.u.)
AAGGTCGTTGACTTTTTATTCGTCCTCGTCTAATTTCTCCCGGAGTCACCTAGTGCAG | 33600 fluorescence intensity (a.u.)
TTTCTTCCATACTGAAATGTGTATCTTAGCTACTGAAGCTCGGAGTCACCTAGTGCAG | 8440 fluorescence intensity (a.u.)
TGGGGATGGGGAATTGACCTGGGTAGGGGTGGTAATTGGGCGGAGTCACCTAGTGCAG | 16000 fluorescence intensity (a.u.)
GCCCGGCCCAGTAGATACCACCACCTCACACTCCATTCGCCGGAGTCACCTAGTGCAG | 9860 fluorescence intensity (a.u.)
ACTTCCGATGCGTAATAAGGCTTTAGTCCCACAACTGACGCGGAGTCACCTAGTGCAG | 8630 fluorescence intensity (a.u.)
GGGATGGATGGAGGCGGCGGTGCTGAGGTGGTGGGACTGTCGGAGTCACCTAGTGCAG | 8460 fluorescence intensity (a.u.)
AGGAGGTGGTGGGTGGTGGTGGCTGCGGCTTGGCGCGATGCGGAGTCACCTAGTGCAG | 9400 fluorescence intensity (a.u.)
TTGACCTTTTCTTTGTTGAACGTTGACCGTTCCGTCTTATCGGAGTCACCTAGTGCAG | 14300 fluorescence intensity (a.u.)
TTGCAGCTGTCCTCTCTACCTTAACCCTTTGACCAGTGCTCGGAGTCACCTAGTGCAG | 9130 fluorescence intensity (a.u.)

Sequence | binding signal
CTCTCCTCCTCCGTTCCTGACTCCACCACTCACATTCATTCGGAGTCACCTAGTGCAG | 13200 fluorescence intensity (a.u.)
AAGGGTTATCGACCTACGCCTGCTGGCCCTTTTCGGCTTTCGGAGTCACCTAGTGCAG | 9300 fluorescence intensity (a.u.)
TGGTGGTGGTGGTGGCTGTAGTGTGGAGGTGGTGGGGAGTCGGAGTCACCTAGTGCAG | 16700 fluorescence intensity (a.u.)
GCCATCTCGCCTAAATAAAACCGCGCTACCCATCGACCGACGGAGTCACCTAGTGCAG | 9280 fluorescence intensity (a.u.)
CTCTCTCTTCTTCTTCGTGTTGTTGTTTCTCTCTCTGTCTCGGAGTCACCTAGTGCAG | 11700 fluorescence intensity (a.u.)
GCCGTCTTTGCTTGATAGTCTTCGCCATGGGGACTTTGTCCGGAGTCACCTAGTGCAG | 8210 fluorescence intensity (a.u.)
GCTATGTAATGTCCCATCCGTGCTGTATAGTTTGGGTTTTCGGAGTCACCTAGTGCAG | 17200 fluorescence intensity (a.u.)
CTCCCTGAGTCTAGTCCCGATCCCCACCGTTGACCGAAGTCGGAGTCACCTAGTGCAG | 19900 fluorescence intensity (a.u.)
ATCTAGCCTATCGCTCTTGTGTTCTCGGTGTGTACTTGGTCGGAGTCACCTAGTGCAG | 16600 fluorescence intensity (a.u.)
CTATCGTCATCCTCGCGATCGCCGCATTCATCCATCCACTCGGAGTCACCTAGTGCAG | 12800 fluorescence intensity (a.u.)
GAGGAAATGCCTGGGAGGAGGAGGAGGGACTCGGGGCGGGCGGAGTCACCTAGTGCAG | 13300 fluorescence intensity (a.u.)
ACTTCTACCTTTCGTTTTTCCACGCGCATATGCTTTTTGACGGAGTCACCTAGTGCAG | 20300 fluorescence intensity (a.u.)
ATATTTCTATGATTCTATCCCCTCCAGATTTATCGGCGCCCGGAGTCACCTAGTGCAG | 8310 fluorescence intensity (a.u.)
ATACTGAGAAAGTGCCAAGTTTTTGTCTGCTTCATGTAACCGGAGTCACCTAGTGCAG | 8110 fluorescence intensity (a.u.)
CTCCGCATCCCTCTCGCTCCTACCTTACCCCTCGCCGCCACGGAGTCACCTAGTGCAG | 10200 fluorescence intensity (a.u.)
AAACTAATTTTCTGTGACACTTCCAAGTGCATACCGGAGTCGGAGTCACCTAGTGCAG | 8660 fluorescence intensity (a.u.)
CACAGATCATTACACACTGTTTGAGCATCTCTCTATTCCTCGGAGTCACCTAGTGCAG | 8320 fluorescence intensity (a.u.)
CATTTAGTTTGGGATGGGGTGGTTGATCCGATTTTTTCTGCGGAGTCACCTAGTGCAG | 14700 fluorescence intensity (a.u.)
AAACCATTTTTTTTATCTATTATCCTTTGACTGTTTAATTCGGAGTCACCTAGTGCAG | 10500 fluorescence intensity (a.u.)
TAGCATGACCTTTCACCCATACATATGAGCTACTTCTCTTCGGAGTCACCTAGTGCAG | 9280 fluorescence intensity (a.u.)
GGGTTTGGGTTTTTAGGTTTGGGGAGTTGGGCTGTGTTTACGGAGTCACCTAGTGCAG | 22100 fluorescence intensity (a.u.)
